PubChem BioAssay (Tox21)
Records with an inconclusive call do not appear. Calls of active or inactive are those of the source. Unless noted, calls follow the shape of the full dose curve.

What was measured:
[1] = qHTS assay to identify small molecule agonists of the vitamin D receptor (VDR) signaling pathway - cell viability counter screen (AID 743224; active = well fitted curve in the direction sought with a large enough effect in the repeat runs; an effect the other way counts as inactive or inconclusive; also: series mostly up to about 63 µM; nearly all actives have a fitted effect of over 50% in size)
Outline: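 VDR-bla cells, 4 h after plating, exposed to compounds for 16 h at 37C; viability then read in the same wells as CellTiter-Glo luminescence after 30 min at room temperature, following the bla FRET read.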

[2] = qHTS assay to identify small molecule antagonists of the vitamin D receptor (VDR) signaling pathway - cell viability counter screen (AID 743225; active = well fitted curve in the direction sought with a large enough effect in the repeat runs; an effect the other way counts as inactive or inconclusive; also: nearly all actives have a fitted effect of over 50% in size)
Outline: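 In this counter screen, VDR-bla HEK 293T cells receive test compound plus 3 nM final calcitriol for 16 h at 37C. Room-temperature steps of 2 h with the beta-lactamase substrate, then 30 min with CellTiter-Glo, precede the luminescence read.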

[3] = qHTS assay to identify small molecule agonists of the NFkB signaling pathway - cell viability counter screen (AID 1159515); also: series mostly up to about 61 µM; nearly all actives have a fitted effect of over 55% in size
Outline: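 NFkB-bla ME-180 cells, 2,000/well, plated overnight at 37 C; compound added for 5 hr at 37 C. Viability read in the same wells as the bla reporter, by CellTiter-Glo luminescence after 30 min at room temperature.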

[4] = qHTS assay to identify small molecule agonists of the endoplasmic reticulum stress response signaling pathway (AID 1159516; active = well fitted activation curve with a large enough effect in the signal ratio in the repeat runs, not every such curve was filed as active; the % refers to the signal ratio; also: potency is read from the fitted curve at half-maximal effect)
Outline: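 CellSensor ESRE-bla HeLa cells, 1,500 per well, plated overnight, then exposed to compounds for 5 hr at 37 C. Beta-lactamase reporter read with LiveBLAzer B/G FRET substrate after 2 hr at room temperature, 405 nm excitation, 460 and 530 nm emission.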

[5] = qHTS assay to identify small molecule agonists of the endoplasmic reticulum stress response signaling pathway - cell viability counter screen (AID 1159517);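 also: HeLa cells carrying an ER stress response element beta-lactamase reporter; series mostly up to about 61 µM; nearly all actives have a fitted effect of over 50% in size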
Outline: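 CellTiter-Glo was added to wells already read for beta-lactamase FRET, and luminescence was recorded 30 min later. Cells: ESRE-bla HeLa, 1,500 per well, compound exposure 5 hr at 37 C.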

[6] = qHTS assay to identify small molecule antagonists of the retinoid-related orphan receptor gamma (ROR-gamma) signaling pathway - cell viability counter screen (AID 1159520; active = well fitted curve in the direction sought with a large enough effect in the repeat runs; an effect the other way counts as inactive or inconclusive; also: nearly all actives have a fitted effect of over 50% in size)
Outline: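 Tet-on ROR gamma CHO cells (1,000/well) were plated 4 hr, given compounds in DMSO for 2 hr at 37 C, then induced with 1 uM final doxycycline for 16 hr. Viability was read as ATP by CellTiter-Glo luminescence after 30 min.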

[7] = qHTS assay to identify small molecule agonists of the AP-1 signaling pathway - cell viability counter screen (AID 1159525); also: nearly all actives have a fitted effect of over 55% in size
Outline: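 ME-180 AP-1-bla, 2500 cells/well, Opti-MEM + 0.5% dialyzed FBS; overnight 37 °C; cpd 15-pt titration, 5 h 37 °C; CellTiter-Glo 30 min RT; luminescence read; normalised to TOAB and DMSO controls.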

[8] = qHTS assay to identify small molecule agonists of the AP-1 signaling pathway (AID 1159526)
[9] = biological target: Retinoic acid receptor RXR-alpha (Homo sapiens) (UniProt P19793); test: qHTS assay to identify small molecule agonists of the RXR signaling pathway (AID 1159527); also: nearly all actives have a fitted effect of over 35% in size
Outline: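 Fluorescence ratio readout (460 vs 530 nm) from GeneBLAzer RXR-alpha HEK 293T cells after 16 hr compound treatment; cells seeded 5 hr beforehand in low-serum, charcoal-stripped medium.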

[10] = biological target: Nuclear receptor ROR-gamma (Homo sapiens) (UniProt P51449); test: qHTS assay to identify small molecule antagonists of the retinoid-related orphan receptor gamma (ROR-gamma) signaling pathway (AID 1159521; active = well fitted curve in the direction sought with a large enough effect in the repeat runs; an effect the other way counts as inactive or inconclusive)
Outline: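 Screening format: cell-based luciferase reporter in CHO cells with doxycycline-inducible RORγ. Compound pre-exposure lasts 2 h, doxycycline is 1 uM final, induction runs 16 h at 37 C, and ONE-Glo luminescence is read.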

Measured: Potency

Chain of Retinoic acid receptor RXR-alpha (Homo sapiens) (P19793 whole entry, looked up): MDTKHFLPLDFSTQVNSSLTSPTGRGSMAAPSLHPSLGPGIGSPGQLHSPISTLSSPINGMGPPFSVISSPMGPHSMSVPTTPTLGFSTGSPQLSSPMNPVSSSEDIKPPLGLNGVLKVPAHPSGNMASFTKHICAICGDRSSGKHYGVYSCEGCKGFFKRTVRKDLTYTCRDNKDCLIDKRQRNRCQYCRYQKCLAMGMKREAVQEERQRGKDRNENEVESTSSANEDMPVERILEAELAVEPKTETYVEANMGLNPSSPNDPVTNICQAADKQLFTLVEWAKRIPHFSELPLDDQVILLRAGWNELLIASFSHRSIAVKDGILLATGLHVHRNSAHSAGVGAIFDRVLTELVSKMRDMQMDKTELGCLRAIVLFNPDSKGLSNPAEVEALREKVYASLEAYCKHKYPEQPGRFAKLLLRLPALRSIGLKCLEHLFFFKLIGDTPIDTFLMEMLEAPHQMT

CC(Cl)CCl (stereo not drawn)
not listed: [9] | [10]
inactive: all other assays above

Cc1cc2c3c(c1)C(c1ccccc1)=N[C@@H](NC(=O)c1ccncc1)C(=O)N3CC2
not listed: [9] | [10]
inactive: all other assays above

COc1cnc(OC)n2nc(NS(=O)(=O)c3c(OCC(F)F)cccc3C(F)(F)F)nc12
not listed: [9] | [10]
inactive: all other assays above

CCN(CC)Cc1nccn1-c1ccc([N+](=O)[O-])cc1C(=O)c1ccccc1Cl
not listed: [9] | [10]
inactive: all other assays above

CC(=O)[O-].CC(=O)[O-].O.O.O.[Pb+2]
active: [4] 77.6 nM
not listed: [10]
inactive: all other assays above

COP(=S)(NC(C)C)Oc1ccc(C)cc1[N+](=O)[O-] (stereo not drawn)
not listed: [9] | [10]
inactive: all other assays above

CCC1COC(Cn2cncn2)(c2ccc(Cl)cc2Cl)O1 (stereo not drawn)
not listed: [9] | [10]
inactive: all other assays above

CCCCN(CCCC)C(=S)S
not listed: [8] | [9] | [10]
inactive: all other assays above

CC1CN1 (stereo not drawn)
not listed: [10]
inactive: all other assays above

ClCBr
not listed: [10]
inactive: all other assays above

ClC1(Cl)C2(Cl)C3(Cl)C4(Cl)C(Cl)(Cl)C5(Cl)C3(Cl)C1(Cl)C5(Cl)C24Cl (stereo not drawn)
not listed: [9] | [10]
inactive: all other assays above

O=c1[nH]c2cc(Cl)ccc2n1C1CCNCC1
not listed: [2] | [9] | [10]
inactive: all other assays above

ClSC(Cl)(Cl)Cl
not listed: [8] | [9] | [10]
inactive: all other assays above

c1csc(-c2ccc(-c3cccs3)s2)c1
active: [4] 49000 nM
not listed: [8] | [9] | [10]
inactive: all other assays above

COC(=O)N(OC)c1ccccc1COc1ccn(-c2ccc(Cl)cc2)n1
inactive: [3] | [4] | [5] | [7]
active: [10] 273 nM

CC(Cc1ccccc1)N(C)Cc1ccco1 (stereo not drawn)
not listed: [8] | [10]
inactive: all other assays above

CCn1cc[n+](C)c1 (tested in a mixture with another compound)
not listed: [9] | [10]
inactive: all other assays above

CC(=O)[O-].CC(=O)[O-].CC(=O)[O-].[Cr+3]
not listed: [8] | [10]
inactive: all other assays above

CCNS(=O)(=O)C(F)(F)C(F)(F)C(F)(F)C(F)(F)C(F)(F)C(F)(F)C(F)(F)C(F)(F)F
inactive: [1] | [3] | [4] | [5] | [6] | [7]

O=S(=O)(NS(=O)(=O)C(F)(F)F)C(F)(F)F
inactive: [1] | [2] | [3] | [4] | [5] | [6]

COc1ccc(Cc2nccc3cc(OC)c(OC)cc23)cc1OC
active: [10] 4220 nM
not listed: [6]
inactive: all other assays above

C=CCBr
not listed: [9] | [10]
inactive: all other assays above

O=c1[nH]c(Cl)c(Cl)cc1Cl
not listed: [9] | [10]
inactive: all other assays above

[Cl-].[Cl-].[Sn+2]
not listed: [9] | [10]
inactive: all other assays above

CCNc1nc(NC(C)C(C)C)nc(SC)n1 (stereo not drawn)
not listed: [9] | [10]
inactive: all other assays above

COC(=O)C(C)N(C(=O)c1ccco1)c1c(C)cccc1C (stereo not drawn)
not listed: [9] | [10]
inactive: all other assays above

Cc1ccc(C)c2ccccc12
not listed: [6] | [9] | [10]
inactive: all other assays above

CCCCCCC[CH2][Sn]([Cl])([Cl])[CH2]CCCCCCC
inactive: [2] | [3] | [4] | [5] | [7]
